Source: the supplement of paper PMC10849652
About 8,800 targets were measured; listed, in parts, are those with a hit and a random draw of the rest. About 0.5% of all pairs of compound and target were hits. Values without a mark were called inactive.

Tests used:
Assay in all cases: log2 fold change, soluble protein after heating vs DMSO (PISA); higher = thermal stabilisation; K562 lysate, 10 uM; active = over 0.2 and 3.5 SD of the protein, either way, in both replicates (recomputed)
vemurafenib = compound: CCCS(=O)(=O)Nc1ccc(F)c(C(=O)c2c[nH]c3ncc(-c4ccc(Cl)cc4)cc23)c1F [vemurafenib]
In short: (§1)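 A 30 min treatment with 10 μM compound was applied to crude K562 extract at 1 mg/mL protein in PBS pH 7.4 with 1 mM MgCl2. Heating for 3 min spanned 48°C-58°C, after which aliquots were pooled, adjusted to 0.5% NP-40 at 4°C and spun at 21,000xg for 90 min. TMTpro 16plex LC-MS/MS of the supernatant, with channel sums equalised, gave values recorded as log-two fold change in thermal stability against solvent controls, from duplicates.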

[1] = compound: CCCS(=O)(=O)Nc1ccc(F)c(C(=O)c2c[nH]c3ncc(Cl)cc23)c1F
In short: as §1

barasertib = compound: CCN(CCCOc1ccc2c(Nc3cc(CC(=O)Nc4cccc(F)c4)[nH]n3)ncnc2c1)CCOP(=O)(O)O [barasertib]
In short: as §1

[2] = compound: CC[C@@H]1C(=O)N(C)c2cnc(Nc3ccc(C(=O)NC4CCN(C)CC4)cc3OC)nc2N1C1CCCC1
In short: as §1

volasertib = compound: CC[C@@H]1C(=O)N(C)c2cnc(Nc3ccc(C(=O)N[C@H]4CC[C@H](N5CCN(CC6CC6)CC5)CC4)cc3OC)nc2N1C(C)C [volasertib]
In short: as §1

[3] = compound: CCn1c(C(=O)N(C2CC2)C2CC2)cc2c3c(ncn3C)c(Nc3cc(C)n(C)n3)nc21
In short: as §1

[4] = compound: CCn1cc(-c2ccnc3[nH]c(-c4cccc(CN(C)C)c4)cc23)c(-c2ccc(NC(=O)N(C)C)cc2)n1
In short: as §1

[5] = compound: CN1CCC(CNc2ccc3ncc(-c4cccc(OC(F)(F)F)c4)n3n2)CC1
In short: as §1

saracatinib = compound: CN1CCN(CCOc2cc(OC3CCOCC3)c3c(Nc4c(Cl)ccc5c4OCO5)ncnc3c2)CC1 [saracatinib]
In short: as §1

sotrastaurin = compound: CN1CCN(c2nc(C3=C(c4c[nH]c5ccccc45)C(=O)NC3=O)c3ccccc3n2)CC1 [sotrastaurin]
In short: as §1

alvocidib = compound: CN1CC[C@H](c2c(O)cc(O)c3c(=O)cc(-c4ccccc4Cl)oc23)[C@H](O)C1 [alvocidib]
In short: as §1

Tubastatin A = compound: CN1CCc2c(c3ccccc3n2Cc2ccc(C(=O)NO)cc2)C1 [Tubastatin A]
In short: as §1

[6] = compound: CNC(=O)C1=CC=CC=C1NC2=NC(=NC=C2Cl)NC3=C(C=C(C=C3)N4CCOCC4)OC
In short: as §1

defactinib = compound: CNC(=O)c1ccc(Nc2ncc(C(F)(F)F)c(NCc3nccnc3N(C)S(C)(=O)=O)n2)cc1 [defactinib]
In short: as §1

[7] = compound: CNc1nc(-c2ccc3c(N)n[nH]c3c2)cc(N2C[C@@H](C(=O)NC3CCCCC3)CC[C@H]2C)n1
In short: as §1

encorafenib = compound: COC(=O)N[C@@H](C)CNc1nccc(-c2cn(C(C)C)nc2-c2cc(Cl)cc(NS(C)(=O)=O)c2F)n1 [encorafenib]
In short: as §1

[8] = compound: COC(=O)[C@H](CCSC)NC(=O)C1=C(C=C(C=C1)NC[C@H](CS)N)C2=CC=CC=C2
In short: as §1

alisertib = compound: COc1cc(Nc2ncc3c(n2)-c2ccc(Cl)cc2C(c2c(F)cccc2OC)=NC3)ccc1C(=O)O [alisertib]
In short: as §1

[9] = compound: COc1cc2nc(-c3cc(F)ccc3O)nc(N[C@@H]3CNC[C@H]3C(C)(C)O)c2cc1OC
In short: as §1

gefitinib = compound: COc1cc2ncnc(Nc3ccc(F)c(Cl)c3)c2cc1OCCCN1CCOCC1 [gefitinib]
In short: as §1

UniProt O60237, sequence (O60237 whole entry, looked up): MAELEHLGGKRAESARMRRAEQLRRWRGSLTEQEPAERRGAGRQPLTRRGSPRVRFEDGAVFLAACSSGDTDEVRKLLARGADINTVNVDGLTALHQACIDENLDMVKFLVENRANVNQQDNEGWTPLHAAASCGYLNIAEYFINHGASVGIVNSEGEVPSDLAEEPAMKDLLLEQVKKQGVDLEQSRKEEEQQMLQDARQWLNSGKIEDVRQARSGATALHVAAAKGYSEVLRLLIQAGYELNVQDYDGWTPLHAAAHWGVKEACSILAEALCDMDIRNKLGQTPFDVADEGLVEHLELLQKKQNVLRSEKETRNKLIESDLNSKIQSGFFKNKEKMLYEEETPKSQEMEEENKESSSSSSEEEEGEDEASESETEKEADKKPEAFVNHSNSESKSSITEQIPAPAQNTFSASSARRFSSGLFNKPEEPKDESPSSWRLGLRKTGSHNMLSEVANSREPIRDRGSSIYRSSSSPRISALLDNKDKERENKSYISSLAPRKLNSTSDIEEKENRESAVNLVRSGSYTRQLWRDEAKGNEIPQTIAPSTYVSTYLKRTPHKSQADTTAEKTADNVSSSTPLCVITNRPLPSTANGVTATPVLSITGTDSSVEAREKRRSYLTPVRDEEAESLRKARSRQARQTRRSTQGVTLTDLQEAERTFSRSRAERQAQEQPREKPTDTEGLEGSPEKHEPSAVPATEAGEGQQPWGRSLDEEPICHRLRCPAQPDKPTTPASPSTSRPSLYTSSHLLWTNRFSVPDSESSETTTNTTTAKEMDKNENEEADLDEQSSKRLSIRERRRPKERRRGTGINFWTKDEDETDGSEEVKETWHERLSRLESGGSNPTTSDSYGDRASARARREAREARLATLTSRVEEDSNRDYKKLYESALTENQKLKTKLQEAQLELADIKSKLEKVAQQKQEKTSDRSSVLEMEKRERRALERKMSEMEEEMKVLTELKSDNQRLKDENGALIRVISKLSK
UniProt O94906, sequence (O94906 whole entry, looked up): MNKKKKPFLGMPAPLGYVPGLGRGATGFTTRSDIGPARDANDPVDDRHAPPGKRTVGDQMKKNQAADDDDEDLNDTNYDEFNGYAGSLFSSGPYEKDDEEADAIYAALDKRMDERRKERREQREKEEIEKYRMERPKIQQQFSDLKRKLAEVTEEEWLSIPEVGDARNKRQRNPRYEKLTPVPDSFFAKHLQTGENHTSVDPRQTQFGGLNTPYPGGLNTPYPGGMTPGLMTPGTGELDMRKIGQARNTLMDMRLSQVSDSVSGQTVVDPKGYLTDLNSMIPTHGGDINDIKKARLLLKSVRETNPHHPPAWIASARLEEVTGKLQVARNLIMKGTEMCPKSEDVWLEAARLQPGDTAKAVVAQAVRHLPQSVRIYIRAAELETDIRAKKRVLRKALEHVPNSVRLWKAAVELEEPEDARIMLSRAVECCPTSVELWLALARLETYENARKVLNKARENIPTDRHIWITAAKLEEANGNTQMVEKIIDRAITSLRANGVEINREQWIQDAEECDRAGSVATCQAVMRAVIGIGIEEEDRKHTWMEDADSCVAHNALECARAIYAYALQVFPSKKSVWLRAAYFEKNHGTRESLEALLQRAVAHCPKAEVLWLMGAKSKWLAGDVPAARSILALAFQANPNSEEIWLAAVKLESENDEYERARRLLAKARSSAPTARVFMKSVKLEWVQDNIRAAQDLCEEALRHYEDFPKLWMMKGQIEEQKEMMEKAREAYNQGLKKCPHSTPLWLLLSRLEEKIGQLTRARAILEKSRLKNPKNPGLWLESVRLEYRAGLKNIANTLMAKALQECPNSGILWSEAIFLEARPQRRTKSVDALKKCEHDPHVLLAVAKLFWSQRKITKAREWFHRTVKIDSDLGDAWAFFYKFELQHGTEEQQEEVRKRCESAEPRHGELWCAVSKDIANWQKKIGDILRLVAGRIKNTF
UniProt Q9ULR3, sequence (Q9ULR3 whole entry, looked up): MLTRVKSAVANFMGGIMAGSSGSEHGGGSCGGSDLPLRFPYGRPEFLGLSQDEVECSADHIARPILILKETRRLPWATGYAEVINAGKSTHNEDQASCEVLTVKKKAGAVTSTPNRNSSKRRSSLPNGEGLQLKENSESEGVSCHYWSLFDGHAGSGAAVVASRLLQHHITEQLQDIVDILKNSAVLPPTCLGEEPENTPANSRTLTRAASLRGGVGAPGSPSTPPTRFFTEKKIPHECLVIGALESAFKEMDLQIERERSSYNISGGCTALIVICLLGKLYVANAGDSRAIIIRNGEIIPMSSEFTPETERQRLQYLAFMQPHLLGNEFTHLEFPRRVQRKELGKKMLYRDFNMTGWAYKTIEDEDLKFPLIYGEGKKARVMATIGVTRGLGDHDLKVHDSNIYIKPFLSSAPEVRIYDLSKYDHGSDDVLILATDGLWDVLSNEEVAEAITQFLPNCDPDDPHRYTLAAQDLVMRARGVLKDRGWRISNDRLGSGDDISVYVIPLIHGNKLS
UniProt Q8NEB9, sequence (Q8NEB9 whole entry, looked up): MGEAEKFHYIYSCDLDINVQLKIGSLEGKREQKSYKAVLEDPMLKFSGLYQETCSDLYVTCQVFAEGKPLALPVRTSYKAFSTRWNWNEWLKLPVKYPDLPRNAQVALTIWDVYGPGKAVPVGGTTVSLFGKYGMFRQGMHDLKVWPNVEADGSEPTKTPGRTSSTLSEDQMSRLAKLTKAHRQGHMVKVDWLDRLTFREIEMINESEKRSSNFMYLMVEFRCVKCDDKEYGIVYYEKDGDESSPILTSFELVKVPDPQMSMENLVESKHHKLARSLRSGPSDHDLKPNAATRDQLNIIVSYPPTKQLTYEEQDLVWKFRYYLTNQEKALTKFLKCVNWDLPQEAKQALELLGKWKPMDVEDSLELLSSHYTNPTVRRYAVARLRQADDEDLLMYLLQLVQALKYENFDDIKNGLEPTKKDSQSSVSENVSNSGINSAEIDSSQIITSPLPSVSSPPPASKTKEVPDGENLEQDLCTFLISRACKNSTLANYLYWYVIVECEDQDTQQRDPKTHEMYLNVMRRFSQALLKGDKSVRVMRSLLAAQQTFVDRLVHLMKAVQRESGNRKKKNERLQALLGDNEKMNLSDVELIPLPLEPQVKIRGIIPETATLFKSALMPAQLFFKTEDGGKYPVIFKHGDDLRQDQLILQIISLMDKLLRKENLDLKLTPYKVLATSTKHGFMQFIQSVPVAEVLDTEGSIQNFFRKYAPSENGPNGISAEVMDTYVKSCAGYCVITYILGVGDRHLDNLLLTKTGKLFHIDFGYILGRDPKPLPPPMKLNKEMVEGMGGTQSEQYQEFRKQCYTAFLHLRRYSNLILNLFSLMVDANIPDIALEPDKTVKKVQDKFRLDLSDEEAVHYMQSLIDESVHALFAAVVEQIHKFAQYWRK
UniProt Q15366, sequence (Q15366 whole entry, looked up): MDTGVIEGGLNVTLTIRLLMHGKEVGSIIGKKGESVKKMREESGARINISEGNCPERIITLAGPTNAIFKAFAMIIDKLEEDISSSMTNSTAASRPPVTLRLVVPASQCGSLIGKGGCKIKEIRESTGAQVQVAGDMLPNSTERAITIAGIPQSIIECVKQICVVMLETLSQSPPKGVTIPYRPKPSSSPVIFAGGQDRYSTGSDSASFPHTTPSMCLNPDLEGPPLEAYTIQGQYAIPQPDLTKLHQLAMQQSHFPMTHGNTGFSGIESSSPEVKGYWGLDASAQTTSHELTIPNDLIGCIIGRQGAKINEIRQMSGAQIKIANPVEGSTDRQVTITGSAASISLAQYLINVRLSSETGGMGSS
UniProt P50336, sequence (P50336 whole entry, looked up): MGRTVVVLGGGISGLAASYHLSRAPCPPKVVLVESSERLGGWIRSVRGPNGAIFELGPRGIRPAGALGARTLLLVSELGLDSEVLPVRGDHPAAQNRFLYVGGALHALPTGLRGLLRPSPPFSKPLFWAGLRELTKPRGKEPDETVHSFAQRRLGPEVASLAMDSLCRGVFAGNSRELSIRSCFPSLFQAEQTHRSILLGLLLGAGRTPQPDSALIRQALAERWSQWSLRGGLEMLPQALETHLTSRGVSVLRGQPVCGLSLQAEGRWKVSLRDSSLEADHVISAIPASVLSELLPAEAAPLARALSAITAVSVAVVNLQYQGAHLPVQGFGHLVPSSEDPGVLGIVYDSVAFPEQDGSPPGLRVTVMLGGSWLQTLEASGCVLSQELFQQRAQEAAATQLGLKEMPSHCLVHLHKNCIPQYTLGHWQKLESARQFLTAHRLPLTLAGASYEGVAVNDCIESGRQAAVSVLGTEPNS
UniProt O94806, sequence (O94806 whole entry, looked up): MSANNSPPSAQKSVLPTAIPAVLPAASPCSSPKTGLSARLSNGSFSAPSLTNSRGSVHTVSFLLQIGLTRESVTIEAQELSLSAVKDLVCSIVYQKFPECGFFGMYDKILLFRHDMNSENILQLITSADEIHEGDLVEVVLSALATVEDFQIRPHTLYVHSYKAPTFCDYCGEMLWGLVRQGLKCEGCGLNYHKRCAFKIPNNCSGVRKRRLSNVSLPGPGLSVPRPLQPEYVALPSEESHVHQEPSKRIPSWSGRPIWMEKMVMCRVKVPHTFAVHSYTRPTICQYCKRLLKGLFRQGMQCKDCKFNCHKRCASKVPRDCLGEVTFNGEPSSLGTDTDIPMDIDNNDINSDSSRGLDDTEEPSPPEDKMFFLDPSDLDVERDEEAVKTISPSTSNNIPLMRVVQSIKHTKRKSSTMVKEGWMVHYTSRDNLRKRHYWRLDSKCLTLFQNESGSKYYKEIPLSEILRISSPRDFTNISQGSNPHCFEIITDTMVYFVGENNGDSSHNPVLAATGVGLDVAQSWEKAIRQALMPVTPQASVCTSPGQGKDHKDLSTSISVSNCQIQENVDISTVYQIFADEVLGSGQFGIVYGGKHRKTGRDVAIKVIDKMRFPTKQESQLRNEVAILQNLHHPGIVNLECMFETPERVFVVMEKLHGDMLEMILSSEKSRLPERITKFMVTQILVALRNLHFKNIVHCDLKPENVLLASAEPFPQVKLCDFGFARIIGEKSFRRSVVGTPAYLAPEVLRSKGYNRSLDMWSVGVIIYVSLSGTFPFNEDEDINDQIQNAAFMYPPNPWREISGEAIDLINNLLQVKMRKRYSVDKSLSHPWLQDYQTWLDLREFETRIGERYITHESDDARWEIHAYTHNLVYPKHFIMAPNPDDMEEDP

| Target | log2 fold change (vemurafenib) | log2 fold change [1] | log2 fold change (barasertib) | log2 fold change [2] | log2 fold change (volasertib) | log2 fold change [3] | log2 fold change [4] | log2 fold change [5] | log2 fold change (saracatinib) | log2 fold change (sotrastaurin) | log2 fold change (alvocidib) | log2 fold change (Tubastatin A) | log2 fold change [6] | log2 fold change (defactinib) | log2 fold change [7] | log2 fold change (encorafenib) | log2 fold change [8] | log2 fold change (alisertib) | log2 fold change [9] | log2 fold change (gefitinib) |
| --- | --- | --- | --- | --- | --- | --- | --- | --- | --- | --- | --- | --- | --- | --- | --- | --- | --- | --- | --- | --- |
| PDCD4 (UniProt Q53EL6) | 0.014 | 0.02 | 0.024 | -0.023 | -0.03 | 0.029 | -0.029 | -0.013 | 0.009 | 0.001 | 0.01 | -0.033 | 0.017 | 0.002 | 0.019 | 0.019 | -0.034 | -0.005 | 0.015 | -0.003 |
| PTMA (UniProt P06454) | 0.022 | -0.049 | 0.018 | 0.06 | 0.004 | -0.031 | 0.569 (active) | -0.337 (active) | -0.061 | 0.04 | 0.194 | 0.09 | -0.104 | 0.049 | 0.007 | -0.003 | -0.038 | 0.01 | 0.042 | 0.014 |
| PPM1H (UniProt Q9ULR3) | 0.066 | -0.001 | 0 | 0.103 | 0.025 | 0 | -0.079 | 0.041 | -0.062 | 0.022 | -0.046 | 0.071 | 0.006 | -0.03 | 0.078 | -0.008 | -0.028 |  | 0.05 |  |
| PRPF6 (UniProt O94906) | -0.019 | 0.004 | 0.039 | -0.057 | -0.015 | 0.019 | 0.034 | -0.049 | 0.009 | 0.025 | 0.006 | -0.096 | 0.01 | 0.025 | -0.011 | 0.024 | 0.22 (active) | 0.008 | 0.009 | -0.016 |
| PDAP1 (UniProt Q13442) | -0.026 | -0.01 | -0.064 | 0.069 | 0.04 | -0.043 | -0.267 (active) | 0.159 | -0.002 | -0.02 | -0.074 | 0.063 | 0.004 | -0.012 | 0.109 | -0.038 | -0.017 | 0.006 | 0.018 | -0.029 |
| PPOX (UniProt P50336) | 0.058 | 0.02 | -0.093 | -0.036 | -0.007 | -0.096 | -0.075 | -0.018 | -0.044 | -0.021 | -0.004 | -0.124 | 0.257 | -0.03 | 0.107 | -0.017 | 0.076 | 0.005 | -0.035 | -0.043 |
| PRKD3 (UniProt O94806) | -0.148 | -0.057 | 0.161 | -0.25 | -0.06 | -0.143 | -0.876 (active) | 0.219 |  | 0.086 | -0.308 | -0.014 | -0.066 | 0.059 |  | 0.077 | 0.233 | 0.139 | 0.087 | -0.051 |
| POLR2G (UniProt P62487) | -0.014 | 0.02 | -0.003 | 0.03 | 0.023 | 0 | 0.025 | 0.05 | 0.016 | 0.011 | -0.034 | 0.012 | 0.038 | 0.027 | 0.019 | 0.007 | -0.032 | 0.016 | 0.017 | -0.01 |
| PFKFB3 isoform 4 (UniProt Q16875) | -0.022 | 0.134 | 0.003 | -0.003 | 0.067 | 0.037 | 0.003 | -0.046 | -0.024 | 0.034 | -0.012 | -0.05 | 0.058 | -0.006 | 0.012 | 0.041 | -0.137 | -0.01 | 0 | -0.01 |
| POLR2F (UniProt P61218) | 0.077 | -0.018 | 0.034 | -0.043 | 0.036 | 0.078 | 1.25 (active) | -0.211 | -0.042 | 0.02 | 0.272 | -0.07 | 0.031 | 0.085 | 0.2 | -0.036 | -0.02 | 0.065 | 0.003 | -0.097 |
| PPP1R14C (UniProt Q8TAE6) | -0.183 | 0.008 | 0.002 | -0.084 | 0.037 | 0.072 | -0.217 | 0.017 | -0.022 |  | -0.045 | -0.033 |  | -0.002 | -0.14 | 0.064 | 0.014 | -0.044 | -0.04 | 0.032 |
| PPP2R3C (UniProt Q969Q6) | -0.081 | -0.094 | 0.094 | -0.244 | 0 | 0.071 | -0.392 (active) | 0.115 | 0.04 |  | -0.018 | -0.145 | -0.046 | 0.072 | 0.081 | 0.105 | 0.013 | 0.069 | -0.23 | 0.105 |
| PPP1R12B isoform 6 (UniProt O60237) | 0.08 | 0.036 | -0.046 | 0.133 | -0.029 | -0.209 |  |  | -0.047 | -0.057 |  | 0.081 | 0.006 | -0.046 | 0.016 | -0.011 | 0.145 |  | 0.072 |  |
| POGK (UniProt Q9P215) | -0.035 | 0.114 | 0.011 | -0.005 | 0.033 | -0.027 | -0.397 (active) | 0.034 | 0.017 | 0.013 | -0.015 | -0.011 | 0.001 | 0.059 | -0.02 | -0.052 | 0.028 | 0.071 | -0.012 | -0.013 |
| PIK3C3 (UniProt Q8NEB9) | 0.032 | 0.019 | -0.012 | 0.098 | -0.025 | -0.075 | -0.226 | 0.121 | 0.008 | 0.007 | -0.081 | 0.02 | -0.019 | -0.004 | -0.046 | -0.016 | 0.015 | 0.012 | 0.048 | -0.037 |
| PTK2B (UniProt Q14289) | 0.001 | -0.03 | -0.013 | 0.118 | 0.022 | -0.044 | 0.001 | 0.107 | 0.019 | 0.033 |  | -0.071 | 0.401 (active) | 0.315 | -0.063 | -0.048 | -0.007 | 0.093 | 0.103 | -0.056 |
| PCBP2 isoform 8 (UniProt Q15366) | 0.078 | 0.051 | 0.016 | 0.001 | -0.05 | -0.152 | 0.054 | -0.003 | -0.018 | -0.045 | -0.01 | -0.133 | 0.022 | 0 | 0.079 | 0.053 | 0.108 | -0.013 | -0.085 | -0.122 |
